L3MBTL1 block: L3MBTL1 (human) inhibition; Q9Y468; Potency, µM (highest dose often 57.1 µM), usual class: inhibitors; 230,000 compounds, 0.66% hits; AID 485360; AlphaScreen L3MBTL1–H3K9me1 peptide binding; also: nearly all actives have a fitted effect of over 60% in size
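L3MBTL1 50 nM + b-AHA-H3(1-15)K9me1 75 nM, 30 min RT; compound added, 30 min RT; streptavidin donor/Ni-chelate acceptor beads 10 ug/mL each final, 30 min RT dark; AlphaScreen read.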
PI5P4K alpha inh: PI5P4K alpha (human) kinase inhibition | PI5P4Kalpha enzyme, ADP-Glo luminescence, 60 min; stronger effect = lower value | 330,000 compounds, 1.2% hits | max response, % | P48426 | AID 652105; active = max response of -50% or lower; inconclusive = between -30% and -50%; inactive = -30% or higher; also: value at the top dose of about 77 µM
Target sequence (P48426 whole entry, looked up): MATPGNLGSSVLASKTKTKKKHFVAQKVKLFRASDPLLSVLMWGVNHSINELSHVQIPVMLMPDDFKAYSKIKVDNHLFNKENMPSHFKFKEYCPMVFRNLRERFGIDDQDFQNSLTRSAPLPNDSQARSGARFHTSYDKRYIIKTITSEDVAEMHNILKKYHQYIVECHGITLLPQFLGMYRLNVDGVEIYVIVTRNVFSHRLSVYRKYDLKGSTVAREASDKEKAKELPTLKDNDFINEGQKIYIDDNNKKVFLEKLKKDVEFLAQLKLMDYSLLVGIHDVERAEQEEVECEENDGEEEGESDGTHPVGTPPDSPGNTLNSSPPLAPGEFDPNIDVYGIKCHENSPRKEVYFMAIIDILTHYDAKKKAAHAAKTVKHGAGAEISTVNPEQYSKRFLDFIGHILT
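Single end-point luminescence (ADP-Glo) quantified ADP from PI5P4Kalpha turnover; ATP 5 microM final, 1 h at RT, 0.1% CHAPS and 0.28 mM EGTA in HEPES pH 7.4.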
JMJD2A Tudor: JMJD2A Tudor domain (human) inhibition. AlphaScreen JMJD2A-Tudor / H3K4me3 peptide binding. Potency, µM (doses to about 114 µM), most hits filed as inhibitors. 390,000 compounds, 4.4% hits; also: nearly all actives have a fitted effect of over 50% in size
G9a inh: G9a (human) methyltransferase inhibition; G9a H3K9 monomethylation, AlphaScreen, 2 h; 350,000 compounds, 8.8% hits; Potency, µM (series often up to 102 µM), most hits filed as inhibitors; AID 504332; also: nearly all actives have a fitted effect of over 75% in size
Target sequence (Q96KQ7 913-1193 limits assumed): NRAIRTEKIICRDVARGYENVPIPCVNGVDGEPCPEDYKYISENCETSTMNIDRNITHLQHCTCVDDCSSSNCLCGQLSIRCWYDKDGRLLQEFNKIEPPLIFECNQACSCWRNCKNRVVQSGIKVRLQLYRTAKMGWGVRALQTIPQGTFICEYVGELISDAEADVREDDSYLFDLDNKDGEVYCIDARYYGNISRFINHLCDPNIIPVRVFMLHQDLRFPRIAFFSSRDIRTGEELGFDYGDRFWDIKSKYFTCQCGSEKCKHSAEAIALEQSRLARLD
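AlphaScreen detection with an anti-monomethyl H3K9 antibody quantified product after a 2 h room-temperature reaction containing 500 nM biotinylated H3K9 peptide, 20 µM SAM and 20 nM enzyme, which had been preincubated 15 min with compound.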
HP1b chromo inh: inhibitors of HP1-beta chromodomain binding to methylated histone tails | 390,000 compounds, 0.56% hits | Potency, µM (titrated, usually from 114 µM), hits mostly inhibitors | AlphaScreen HP1-beta / biotin-H3K9me3 peptide binding; also: nearly all actives have a fitted effect of over 70% in size
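HP1-beta protein (50 nM final) preincubated 30 min at room temperature with biotinylated H3(1-18)K9me3 peptide (50 nM) in PBS pH 7.4, 0.01% Tween-20, then compound added for 30 min. AlphaScreen streptavidin donor/nickel chelate acceptor beads (10 ug/mL final), 30 min dark, luminescence read.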
BAZ2B inh: inhibitors of human BAZ2B bromodomain; 360,000 compounds, 4.4% hits; AID 504333; AlphaScreen BAZ2B-H3K14Ac peptide displacement; Potency, µM (highest dose often 114 µM), actives largely listed as inhibitors; Q9UIF8; also: nearly all actives have a fitted effect of over 60% in size
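BAZ2B 50 nM plus b-H3(5-23)K14Ac 50 nM, PBS pH 7.4/0.01% Tween-20, 30 min RT; compound added (max 110 uM), 30 min RT; streptavidin donor/Ni-chelate acceptor beads 10 ug/mL final, 20 min dark; AlphaScreen read.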
Hits are given with their value; n = inactive; u = inconclusive; x = no result shown; [ ] = dose if it differs, or a comment. An excerpt weighted towards active compounds, which were near 11% of everything screened. Unless noted, calls follow the shape of the dose curve; as a rule, active = well fitted inhibition curve with a large enough effect; inconclusive = small, poorly fitted or top-dose-only effect; inactive = no such curve, though single readings can be large or run the other way.

SMILES	L3MBTL1 block	PI5P4K alpha inh	JMJD2A Tudor	G9a inh	HP1b chromo inh	BAZ2B inh
CC(C)N(C(=O)CSc1cn(CC(=O)N2CCCCCC2)c2ccccc12)C(C)C	x	x	n	n	n	n
CCOc1ccc(CN2C(=O)c3ccccc3Sc3ccc(C(=O)N4CCN(C)CC4)cc32)cc1	x	x	u	n	n	x
Cc1cc2c(C)cc(=O)[nH]c2cc1NC(=O)CCl	n	n	n	u	n	n
COCCCNC(=O)c1cn(C)c(=O)c2cc(OC)c(OC)cc12	n	x	n	n[2.33 µM]	n	n
CC(NNC(=S)N1CCN(c2ccccn2)CC1)c1nccc2ccccc12 (stereo not given)	x	n	20µM	x	25µM	x
O=C(Nc1ccccc1N1CCCC1)c1ccccc1Cl	x	n	n	39.8µM	n	u
CCOc1ccc(NC(=O)CN2CCN(CC(=O)Nc3ccc(C(N)=O)cc3)CC2)cc1	x	n	n	50µM	n	n
CCC(=O)N1CCc2cc(Br)cc(S(=O)(=O)N3CCCC(C(=O)Nc4cccc(F)c4)C3)c21 (stereo not given)	x	x	n	n	n	n
Oc1c(C(c2ccc(F)cc2)N2CCCC2)sc2nc(-c3ccco3)nn12 (stereo not given)	x	x	n	13µM	n	n
O=C(c1ccncc1)N1CCC2(CC1)CN(c1ccccc1)C2	x	x	x	n[12.7 µM]	x	x
CCCCNCCOCCOc1ccccc1-c1ccccc1	n	n	1.4µM	u	u	u
O=S(=O)(c1cccc2nsnc12)N1CCN(c2ccccc2F)CC1	n	n	50.1µM	x	u	u
COC(=O)c1cc2c(C(F)(F)F)nn(C)c2s1	n	n	n	n	n	n
CCN(CC)c1ccc2cc(-c3nc(-c4ccccc4)no3)c(=O)oc2c1	x	x	n	n	n	n
Cc1cccc(NC(=O)Cn2c(=O)n(Cc3ccc4c(c3)OCO4)c(=O)c3oc4ccccc4c32)c1C	x	x	n	n	n	n
CC1C/C(=C/c2ccccn2)C(=O)/C(=C/c2ccccn2)C1 (stereo not given)	n	n	n	50µM	n	u
CCOC(=O)C(CC)Sc1ccc2nnc(CCNS(=O)(=O)c3ccc(C)cc3)n2n1 (stereo not given)	x	x	n	n	n	n
Cc1ccc(NC2=NCC(=O)N2Cc2ccc3c(c2)OCO3)cc1	n	n	n	50.1µM	n	n
COc1cccc(C2NC(=O)NC(C)=C2C(=O)Nc2ccc(C)cc2)c1OC (stereo not given)	n	x	n	n	n	x
CCN1CCN(Cc2c(O)ccc3oc(C)c(C(=O)Nc4cccc(C(F)(F)F)c4)c23)CC1	x	x	n	n	n	n
CCc1ccc(-n2c(SCC(=O)NC(C)CC)nc3n[nH]c(C)c3c2=N)cc1 (stereo not given)	x	x	n	n	n	n
CCCCC(=O)NC(c1ccccc1Cl)c1ccc2cccnc2c1O (stereo not given)	n	n	n	x	n	n
COc1ccc(O)c(/C=N/c2sc(C)c(C)c2C#N)c1	x	u	79µM	u	u	n
CCNC(=O)C1CC(=O)N(Cc2ccc3c(c2)OCO3)C(=Nc2ccc(OCC)cc2)S1 (stereo not given)	n	n	n	n[12.7 µM]	n	50µM
COc1cc(NS(=O)(=O)c2ccc(Nc3nc(-c4cccc([N+](=O)[O-])c4)cs3)cc2)nc(OC)n1	n	n	u	50µM	u	45µM
SMILES	L3MBTL1 block	PI5P4K alpha inh	JMJD2A Tudor	G9a inh	HP1b chromo inh	BAZ2B inh
COc1cc(C2/C(=C(\O)c3ccc4c(c3)OCCO4)C(=O)C(=O)N2Cc2ccco2)cc(OC)c1OC (stereo not given)	x	n	n	50µM	n	n
Cc1ccc(-n2c(Cc3cccn3C)nnc2SCC(=O)N2CCc3ccccc32)cc1	n	x	u	45µM	u	50µM
COc1ccc(-c2noc(-c3ccc(NCc4ccccc4OC)c([N+](=O)[O-])c3)n2)cc1	x	x	n	u	n	n
COc1ccccc1CN1CCC2(CC1)CCN(S(=O)(=O)c1ccccc1)CC2	x	x	x	n[12.7 µM]	x	x
CCn1c(SCC(=O)Nc2cc(C)on2)nnc1-c1ccc(OC)cc1	n	n	n	n	n	n
Cc1ccc(-c2nnc(Nc3ccc(Br)cc3)c3ccccc23)cc1S(=O)(=O)N1CCCCC1	x	x	n	n	n	n
Cc1[nH]nc2c1C(c1ccsc1C)C(C#N)=C(N)O2 (stereo not given)	x	x	n	79µM	n	n
COc1ccc(S(=O)(=O)Cc2ccc(C(=O)N3CCN(Cc4ccccc4)CC3)o2)cc1	n	n	n	35.5µM	n	n
O=C(c1[nH]c2ccccc2c1Sc1ccc(Cl)cc1)N1CCCCC1	x	x	n	n	n	n
COc1ccccc1N1CCN(C(=O)c2c(C)oc3ncn(C)c(=O)c23)CC1	x	x	n	n	n	n
CCCCNC(=O)CCCn1c(=O)c2ccccc2n(CC(=O)Nc2ccccc2OCC)c1=O	x	x	n	n	n	n
COc1ccc(C2c3c(nc(CCc4ccccc4)[nH]c3=O)Oc3ccc4ccccc4c32)cc1OC (stereo not given)	x	x	n	x	x	x
CCCCN1C(=O)C2NN=C(C(=O)OC)C2C1=O (stereo not given)	x	n	n	u	n	u
CC(=O)c1ccc(S(=O)(=O)N2Cc3ccccc3CC2C(=O)O)cc1 (stereo not given)	u	n	18µM	40µM	n	u
O=Cc1cccn1-c1ccc(O)cc1	n	n	n	n	n	79µM
COc1ccccc1CN1CC2(CCN(C(=O)c3cccc(F)c3)CC2)C1	x	x	x	n[12.7 µM]	x	x
Clc1cccc(Cl)c1OCCCCN1CCCCC1	n	n	20µM	22.4µM	u	79.4µM
CCSc1nc2ccc(N3C(=O)C4C5C=CC(C5)C4C3=O)cc2s1 (stereo not given)	n	n	n	11µM	n	n
COc1cccc(/C(O)=C/c2nc3ccc(C(=O)NCCc4ccc(Cl)cc4)cc3[nH]c2=O)c1	n	-93	n	u	n	n
CCN1C(=O)C(C(=O)c2ccccc2)SC1=S (stereo not given)	n	n	56µM	22µM	n	56µM
C#CCOCCOCCOCCNc1nc(N2CCN(C(=O)C([C@@H](C)CC)n3cc(C(N)CO)nn3)CC2)nc(N2CCN(C(=O)[C@H](CCC(=O)O)n3cc(C(N)Cc4ccc(O)cc4)nn3)CC2)n1 (stereo not given in full)	x	x	x	n[12.7 µM]	x	40µM
Cc1cc2cc(CNC(=O)c3ccc4c(c3)OCO4)ccc2[nH]1	n	x	n	50µM	n	u
CCOC(=O)c1c(C)oc2nc(C)nc(NCCCN3CCN(c4ccccc4OC)CC3)c12	x	x	n	n	n	n
O=C(CCCN1C(=O)/C(=C/c2ccccc2)SC1=S)NCCCn1ccnc1	x	n	u	n	n	44.7µM
O=C(Nc1ccccc1N1CCCC1)c1ccco1	n	n	n	50.1µM	n	n
CCOC(=O)c1c(S(=O)(=O)N2CCCC(C(=O)Nc3ccc(OCC)cc3)C2)c(C)n(C)c1C (stereo not given)	x	x	n	n	n	n
Cc1ccc2c(c1)NC(=O)C(CC(=O)NCCN(C)C)O2 (stereo not given)	x	n	n	45µM	n	n
COC(=O)CN1C(=S)N(C)C(=O)/C1=C/c1cccs1	n	n	n	n	n	n
CCCN1C(=O)/C(=C\C=C2/Sc3ccccc3N2CC)SC1=S	n	x	x	u	x	u
Cc1ccc(N2C(=O)SC(Cc3ccccc3)C2=O)cc1 (stereo not given)	n	u	n	8.91µM	u	n

High-throughput results from PubChem BioAssay.
